These results are taken from ChEMBL document CHEMBL2218924, “A broad activity screen in support of a chemogenomic map for kinase signalling research and drug discovery” (Biochem J, 2013).

Each structure is given as a SMILES string.

Experiment [1] has as its target T1, Ephrin type-B receptor 1 (Homo sapiens) (UniProt P54762).
T1 sequence (whole entry): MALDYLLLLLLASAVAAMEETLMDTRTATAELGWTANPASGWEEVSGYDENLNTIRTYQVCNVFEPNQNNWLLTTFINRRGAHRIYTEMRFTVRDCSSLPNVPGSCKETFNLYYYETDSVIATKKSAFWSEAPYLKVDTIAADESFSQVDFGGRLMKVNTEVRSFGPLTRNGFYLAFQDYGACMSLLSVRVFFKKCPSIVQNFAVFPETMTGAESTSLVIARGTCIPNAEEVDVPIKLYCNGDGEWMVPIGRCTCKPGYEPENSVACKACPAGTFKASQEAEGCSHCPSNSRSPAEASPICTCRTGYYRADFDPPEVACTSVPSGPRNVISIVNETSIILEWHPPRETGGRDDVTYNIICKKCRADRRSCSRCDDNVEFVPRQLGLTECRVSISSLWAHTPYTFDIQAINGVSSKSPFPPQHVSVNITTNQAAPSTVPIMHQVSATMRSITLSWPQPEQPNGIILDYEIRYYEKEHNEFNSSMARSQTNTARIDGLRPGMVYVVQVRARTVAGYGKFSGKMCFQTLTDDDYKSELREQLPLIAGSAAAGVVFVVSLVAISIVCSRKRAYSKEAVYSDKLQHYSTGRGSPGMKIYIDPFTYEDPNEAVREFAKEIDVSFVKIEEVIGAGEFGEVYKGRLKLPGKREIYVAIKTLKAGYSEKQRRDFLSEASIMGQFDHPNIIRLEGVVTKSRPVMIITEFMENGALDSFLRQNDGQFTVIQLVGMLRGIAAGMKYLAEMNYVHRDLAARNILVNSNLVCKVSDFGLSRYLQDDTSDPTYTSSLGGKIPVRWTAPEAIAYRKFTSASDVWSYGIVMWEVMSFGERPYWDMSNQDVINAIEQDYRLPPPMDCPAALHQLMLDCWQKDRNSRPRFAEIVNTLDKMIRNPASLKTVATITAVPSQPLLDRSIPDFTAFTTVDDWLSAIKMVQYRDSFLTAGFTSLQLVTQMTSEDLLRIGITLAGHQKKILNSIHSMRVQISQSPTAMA
The following applies: at 1 µM.

Experiment [2] addresses T1, Ephrin type-B receptor 1 (Homo sapiens). The following applies: at 10 µM.
The target of experiment [3] is T2, Ephrin type-B receptor 2 (Homo sapiens) (UniProt P29323).
T2 sequence (whole entry): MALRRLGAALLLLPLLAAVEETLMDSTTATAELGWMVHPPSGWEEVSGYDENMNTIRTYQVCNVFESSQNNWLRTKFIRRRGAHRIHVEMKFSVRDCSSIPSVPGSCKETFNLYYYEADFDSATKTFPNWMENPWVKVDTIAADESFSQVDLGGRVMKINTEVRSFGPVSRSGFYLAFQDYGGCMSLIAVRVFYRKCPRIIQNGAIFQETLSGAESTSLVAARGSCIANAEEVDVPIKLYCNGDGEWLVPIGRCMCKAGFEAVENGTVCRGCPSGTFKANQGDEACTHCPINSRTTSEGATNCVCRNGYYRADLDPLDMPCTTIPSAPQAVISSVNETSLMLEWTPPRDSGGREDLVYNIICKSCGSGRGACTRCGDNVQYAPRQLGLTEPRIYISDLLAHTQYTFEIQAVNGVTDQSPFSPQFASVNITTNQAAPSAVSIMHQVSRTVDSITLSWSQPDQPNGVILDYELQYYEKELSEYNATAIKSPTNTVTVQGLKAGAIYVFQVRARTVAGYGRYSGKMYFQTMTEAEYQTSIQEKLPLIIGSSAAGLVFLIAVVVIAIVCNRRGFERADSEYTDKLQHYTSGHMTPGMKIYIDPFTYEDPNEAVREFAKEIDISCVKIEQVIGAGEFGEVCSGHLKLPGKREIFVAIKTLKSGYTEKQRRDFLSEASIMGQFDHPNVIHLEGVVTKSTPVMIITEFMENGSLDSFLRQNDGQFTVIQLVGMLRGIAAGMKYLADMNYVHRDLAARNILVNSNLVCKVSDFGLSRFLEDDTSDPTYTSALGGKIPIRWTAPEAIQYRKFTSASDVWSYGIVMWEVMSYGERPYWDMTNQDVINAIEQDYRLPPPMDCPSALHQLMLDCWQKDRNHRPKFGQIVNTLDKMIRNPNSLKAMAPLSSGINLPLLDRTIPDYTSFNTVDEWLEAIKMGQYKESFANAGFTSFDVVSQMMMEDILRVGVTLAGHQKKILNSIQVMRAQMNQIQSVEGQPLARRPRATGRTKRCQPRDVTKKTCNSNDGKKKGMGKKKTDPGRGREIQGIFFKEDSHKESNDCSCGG
The following applies: at 1 µM.

Experiment [4] deals with T2, Ephrin type-B receptor 2 (Homo sapiens). The following applies: at 10 µM.
In experiment [5] the target is T3, Ephrin type-B receptor 3 (Homo sapiens) (UniProt P54753).
T3 sequence (whole entry): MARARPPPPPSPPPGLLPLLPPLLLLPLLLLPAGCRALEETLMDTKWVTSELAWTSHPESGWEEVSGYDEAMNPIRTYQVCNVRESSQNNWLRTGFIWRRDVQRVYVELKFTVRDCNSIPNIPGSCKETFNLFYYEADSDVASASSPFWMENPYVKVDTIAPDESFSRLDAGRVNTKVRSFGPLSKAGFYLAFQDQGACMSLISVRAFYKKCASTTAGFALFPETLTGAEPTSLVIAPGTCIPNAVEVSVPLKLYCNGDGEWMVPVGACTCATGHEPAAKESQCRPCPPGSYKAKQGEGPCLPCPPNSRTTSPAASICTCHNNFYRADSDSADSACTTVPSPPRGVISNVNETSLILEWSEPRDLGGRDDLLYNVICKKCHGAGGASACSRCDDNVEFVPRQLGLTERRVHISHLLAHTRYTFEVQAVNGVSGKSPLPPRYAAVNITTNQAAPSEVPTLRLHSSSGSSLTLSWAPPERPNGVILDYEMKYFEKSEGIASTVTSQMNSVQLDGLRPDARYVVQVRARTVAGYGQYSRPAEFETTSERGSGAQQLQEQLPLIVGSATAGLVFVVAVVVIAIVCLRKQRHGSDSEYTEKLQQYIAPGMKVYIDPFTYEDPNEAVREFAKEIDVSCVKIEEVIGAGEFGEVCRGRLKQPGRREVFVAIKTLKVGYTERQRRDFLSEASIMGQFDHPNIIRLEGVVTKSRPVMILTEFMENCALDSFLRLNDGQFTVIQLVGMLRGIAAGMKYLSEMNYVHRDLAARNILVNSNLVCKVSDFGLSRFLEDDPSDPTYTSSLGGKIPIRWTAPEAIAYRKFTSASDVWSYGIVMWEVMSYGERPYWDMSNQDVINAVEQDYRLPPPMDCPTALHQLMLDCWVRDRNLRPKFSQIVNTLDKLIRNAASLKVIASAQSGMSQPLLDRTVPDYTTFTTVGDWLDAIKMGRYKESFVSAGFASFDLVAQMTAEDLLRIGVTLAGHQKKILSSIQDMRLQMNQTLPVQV
The following applies: at 10 µM.

Experiment [6] addresses T4, Ephrin type-B receptor 4 (Homo sapiens) (UniProt P54760).
T4 sequence (whole entry): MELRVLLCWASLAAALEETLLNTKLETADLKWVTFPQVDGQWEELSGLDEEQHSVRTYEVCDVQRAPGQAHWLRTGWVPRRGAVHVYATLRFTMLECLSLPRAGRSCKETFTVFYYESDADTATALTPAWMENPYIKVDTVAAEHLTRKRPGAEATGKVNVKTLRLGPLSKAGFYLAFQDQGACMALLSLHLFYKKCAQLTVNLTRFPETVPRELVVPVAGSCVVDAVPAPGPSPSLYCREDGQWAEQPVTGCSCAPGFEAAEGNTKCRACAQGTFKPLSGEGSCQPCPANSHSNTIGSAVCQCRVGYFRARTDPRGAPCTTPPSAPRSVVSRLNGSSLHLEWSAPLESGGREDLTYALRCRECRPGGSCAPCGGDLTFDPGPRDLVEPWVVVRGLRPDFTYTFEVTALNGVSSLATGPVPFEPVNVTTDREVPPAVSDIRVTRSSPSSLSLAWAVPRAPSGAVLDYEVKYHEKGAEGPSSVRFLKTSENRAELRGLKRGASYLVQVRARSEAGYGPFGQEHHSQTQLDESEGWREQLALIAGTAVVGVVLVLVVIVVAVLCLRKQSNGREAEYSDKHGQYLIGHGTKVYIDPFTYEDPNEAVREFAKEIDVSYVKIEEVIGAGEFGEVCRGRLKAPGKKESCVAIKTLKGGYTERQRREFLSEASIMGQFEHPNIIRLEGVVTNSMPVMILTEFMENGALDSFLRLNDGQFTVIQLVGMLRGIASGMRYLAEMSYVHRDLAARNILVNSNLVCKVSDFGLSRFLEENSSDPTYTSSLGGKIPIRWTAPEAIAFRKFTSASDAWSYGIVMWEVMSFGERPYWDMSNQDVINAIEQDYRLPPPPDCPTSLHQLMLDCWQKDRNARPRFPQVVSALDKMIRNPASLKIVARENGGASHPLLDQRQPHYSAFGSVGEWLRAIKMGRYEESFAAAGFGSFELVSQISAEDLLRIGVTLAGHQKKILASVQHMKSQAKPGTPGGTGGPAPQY
The following applies: at 1 µM.

The target in experiment [7] is T4, Ephrin type-B receptor 4 (Homo sapiens). The following applies: at 10 µM.
Experiment [8] has as its target Receptor tyrosine-protein kinase erbB-4 (Homo sapiens) (UniProt Q15303). The following applies: at 1 µM.
The target is the same in experiment [9]. The following applies: at 10 µM.
Experiment [10] concerns the target Focal adhesion kinase 1 (Homo sapiens) (UniProt Q05397). The following applies: at 1 µM.

Chain of Receptor tyrosine-protein kinase erbB-4 (Homo sapiens) (Q15303 whole entry): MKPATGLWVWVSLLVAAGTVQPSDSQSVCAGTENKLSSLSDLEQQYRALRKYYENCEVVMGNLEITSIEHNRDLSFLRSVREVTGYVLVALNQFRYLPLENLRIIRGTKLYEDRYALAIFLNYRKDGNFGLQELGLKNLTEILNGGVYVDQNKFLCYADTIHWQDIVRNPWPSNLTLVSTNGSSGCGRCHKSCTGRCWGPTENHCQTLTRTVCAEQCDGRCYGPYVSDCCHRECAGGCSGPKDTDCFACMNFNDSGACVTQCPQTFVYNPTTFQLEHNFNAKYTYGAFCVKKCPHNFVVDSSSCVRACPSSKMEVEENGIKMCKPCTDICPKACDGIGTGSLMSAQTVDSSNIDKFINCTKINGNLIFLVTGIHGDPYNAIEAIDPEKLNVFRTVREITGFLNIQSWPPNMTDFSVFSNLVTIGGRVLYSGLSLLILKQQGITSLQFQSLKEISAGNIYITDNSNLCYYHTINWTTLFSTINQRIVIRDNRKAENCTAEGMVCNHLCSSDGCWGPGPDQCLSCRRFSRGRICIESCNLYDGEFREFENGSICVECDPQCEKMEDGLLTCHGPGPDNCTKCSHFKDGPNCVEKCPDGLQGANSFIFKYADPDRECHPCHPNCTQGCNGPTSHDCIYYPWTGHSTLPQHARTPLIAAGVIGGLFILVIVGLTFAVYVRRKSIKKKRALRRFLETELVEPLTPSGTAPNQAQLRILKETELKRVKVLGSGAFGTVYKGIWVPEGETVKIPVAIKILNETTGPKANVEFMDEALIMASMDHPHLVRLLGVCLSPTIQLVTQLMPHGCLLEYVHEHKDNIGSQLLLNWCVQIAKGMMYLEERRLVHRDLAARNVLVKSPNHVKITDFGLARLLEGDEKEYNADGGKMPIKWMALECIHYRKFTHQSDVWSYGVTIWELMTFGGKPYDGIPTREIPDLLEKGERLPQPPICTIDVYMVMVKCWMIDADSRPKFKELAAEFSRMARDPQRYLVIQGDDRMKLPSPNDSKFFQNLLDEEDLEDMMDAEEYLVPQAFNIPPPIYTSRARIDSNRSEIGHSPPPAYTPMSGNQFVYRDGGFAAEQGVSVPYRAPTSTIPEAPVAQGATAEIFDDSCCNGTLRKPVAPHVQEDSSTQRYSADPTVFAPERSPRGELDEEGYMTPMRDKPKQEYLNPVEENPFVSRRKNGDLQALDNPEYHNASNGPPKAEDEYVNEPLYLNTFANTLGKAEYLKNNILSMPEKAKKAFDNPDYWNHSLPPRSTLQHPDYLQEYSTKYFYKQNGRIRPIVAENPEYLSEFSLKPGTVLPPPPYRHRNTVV
Chain of Focal adhesion kinase 1 (Homo sapiens) (Q05397 2-1052 limits assumed): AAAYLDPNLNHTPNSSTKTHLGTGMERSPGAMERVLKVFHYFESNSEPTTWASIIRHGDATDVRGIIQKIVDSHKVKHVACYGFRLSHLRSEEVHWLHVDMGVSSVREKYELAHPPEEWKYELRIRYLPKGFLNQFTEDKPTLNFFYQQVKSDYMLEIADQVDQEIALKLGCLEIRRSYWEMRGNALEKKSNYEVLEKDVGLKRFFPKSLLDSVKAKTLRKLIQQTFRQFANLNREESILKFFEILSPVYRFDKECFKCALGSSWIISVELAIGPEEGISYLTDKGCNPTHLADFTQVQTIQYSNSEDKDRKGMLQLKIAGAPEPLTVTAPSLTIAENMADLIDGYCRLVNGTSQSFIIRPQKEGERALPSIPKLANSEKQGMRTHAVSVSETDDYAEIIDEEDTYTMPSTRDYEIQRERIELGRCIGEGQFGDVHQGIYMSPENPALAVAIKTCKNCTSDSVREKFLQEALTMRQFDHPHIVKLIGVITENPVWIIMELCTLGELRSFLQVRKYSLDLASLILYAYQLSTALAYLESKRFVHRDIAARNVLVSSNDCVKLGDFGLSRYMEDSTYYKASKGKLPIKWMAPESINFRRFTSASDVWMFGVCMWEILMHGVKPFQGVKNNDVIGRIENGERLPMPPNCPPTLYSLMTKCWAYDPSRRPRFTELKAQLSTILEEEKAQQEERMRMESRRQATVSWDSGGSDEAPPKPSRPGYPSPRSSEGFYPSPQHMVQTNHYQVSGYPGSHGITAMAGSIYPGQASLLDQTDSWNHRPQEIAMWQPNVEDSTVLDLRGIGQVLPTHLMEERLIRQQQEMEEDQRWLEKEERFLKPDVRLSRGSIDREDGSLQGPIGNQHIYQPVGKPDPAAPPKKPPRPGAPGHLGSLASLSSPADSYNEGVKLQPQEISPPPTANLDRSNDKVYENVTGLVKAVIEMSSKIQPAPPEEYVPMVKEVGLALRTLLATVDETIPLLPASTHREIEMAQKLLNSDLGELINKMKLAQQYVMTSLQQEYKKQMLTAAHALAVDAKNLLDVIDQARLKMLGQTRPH

On to `Oc1c2ccccc2c2c3c(cccc13)N=N2`, for which the residual activity in experiment [1] was determined as 91%; in experiment [2], 29%; in experiment [3], 101%; in experiment [4], 95%; in experiment [5], 81%; in [6] it was 89%. Also, the residual activity was found to be 55% in experiment [7], 104% in experiment [8], 97% in experiment [9] and 52% in [10].

The residual activity is the signal under treatment as a percentage of the control signal.
